The results in this text go back to the supplement of paper PMC9801561.
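Further: biolog PM4 phosphorus and sulfur plates, tetrazolium violet dye reduction read in the OmniLog every 15 min, kinetic curves scored by DuctApe, each plate run in triplicate.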

One experiment has as its system Escherichia coli Nissle 1917. Nature of the experiment: DuctApe activity index of respiration/growth curve (0 no growth to 9 maximum) (index 0-9); higher = more growth / nutrient utilisation, active = 3 or more; extreme values may be limits of the assay. To be noted: nutrient role: sole phosphorus source (pyruvate carbon); incubation: 48 h, 37 °C.
For `O=C(O)CP(=O)(O)O` [Phosphono Acetic acid], the DuctApe activity index is 1.33 (inactive).

As to `O=P(O)(O)OC[C@H]1OC(O)C[C@@H](O)[C@@H]1O` (stereo partly drawn) [2-Deoxy-D-Glucose 6-Phosphate], the DuctApe activity index was 0 (inactive).

Consider `Nc1ncnc2c1ncn2[C@@H]1O[C@H](COP(=O)(O)O)[C@@H](O)[C@H]1O` [Adenosine 5`-Monophosphate], for which the DuctApe activity index is 8.67 (active).

With `Nc1ccn([C@@H]2O[C@H](CO)[C@@H](OP(=O)(O)O)[C@H]2O)c(=O)n1` [Cytidine 3`-Monophosphate], the DuctApe activity index is 0 (inactive).

Regarding `Cc1cn([C@H]2C[C@H](O)[C@@H](COP(=O)(O)O)O2)c(=O)[nH]c1=O` [Thymidine 5`-Monophosphate], the DuctApe activity index was 8.67 (active).

With `Nc1ccn([C@@H]2O[C@H](COP(=O)(O)O)[C@@H](O)[C@H]2O)c(=O)n1` [Cytidine 5`-Monophosphate], the DuctApe activity index is 8.67 (active).

With `Nc1nc2c(ncn2[C@@H]2O[C@H](COP(=O)(O)O)[C@@H](O)[C@H]2O)c(=O)[nH]1` [Guanosine 5`-Monophosphate], the DuctApe activity index is 8.67 (active).

Take `N[C@H](COP(=O)(O)O)C(=O)O` [O-Phospho-D-Serine]: the DuctApe activity index is 8.67 (active).

Staying with this experiment, now noted: nutrient role: sole sulfur source (pyruvate carbon); incubation: 48 h, 37 °C.
For the molecule `CC(=O)N[C@@H](CS)C(=O)O` [N-Acetyl-L-Cysteine], the DuctApe activity index is 0.333 (inactive).

As to `CSCCC(NC(C)=O)C(=O)O` (racemic) [N-Acetyl-D,L-Methionine], the DuctApe activity index was 7 (active).

Consider `NC(CCSCC(N)C(=O)O)C(=O)O` (configuration not stated) [Cystathionine], for which the DuctApe activity index was 6 (active).

Regarding `O=S(O)(O)=S` [Thiosulfate], the DuctApe activity index was 7 (active).
